Test results taken from ChEMBL document CHEMBL3988442, “University of Dundee, Small-Polar-MMV Screening Library” (2021).

What follows are compounds tested against AMP-activated protein kinase, AMPK (Homo sapiens) (UniProt P54646+O43741+P54619+Q9UGJ0+Q9Y478+Q13131+Q9UGI9) (assay: AMP-dependent Kinase enzyme assay. An in vitro enzyme assay that detects ADP turnover that is directly proportional to AMPK activity. This uses naive AMPK that is activated during the assay with MK-8722). Settings: 30 µM.
Format: functional
Parameters: scale not given: direction of the effect not stated beside the values
With `CCc1ccc(N2CCC(NS(=O)(=O)N(CC)CC)CC2)cc1` the Percent Effect was 1.78%.
`CC1CN(c2ncnc3sccc23)CCN1c1nccs1` (stereo not given) showed a Percent Effect of 16.9%.
`COc1ccc(S(=O)(=O)Nc2cccnc2-n2cncn2)cc1C` was tested, and the Percent Effect was -0.234%.
Compound `COc1ccc(CN(C)Cc2c(C)noc2C)c(Br)c1OC` has a Percent Effect of 2.55%.
Work on `CCC(C)NC(=O)Nc1cccc(OCCCC#N)c1` (stereo not given) yielded a Percent Effect of -4.6%.
With `Cc1nn(C)c2nc(N3CCCCC3c3nccs3)sc12` (stereo not given) the Percent Effect was 5.6%.
With `COC(=O)CC1CCCCN1CC(=O)Nc1cc(F)ccc1F` (stereo not given) the Percent Effect was 7.24%.
Compound `CN1CCN(C2CCN(Cc3cn4ccccc4n3)CC2)C1=O` has a Percent Effect of 41.9%.
`O=C(NC1CCCC1)c1cc(Cn2cnc3ccccc32)on1` was tested, and the Percent Effect was 0.401%.
With `CN(CCc1ccncc1)c1cnn(C)c(=O)c1Br` the Percent Effect was -1.01%.
`Cc1cc(CNC(=O)N2CCOC(c3ccccc3Cl)C2)no1` (stereo not given) gave a Percent Effect of -7.62%.
`Cc1ccc(OCC2CCCN(C(=O)c3csc(CN(C)C)n3)C2)cc1` (stereo not given) was tested, and the Percent Effect was 14.7%.
`CN(CCc1noc(C2CC2)n1)C(=O)CN1C(=O)COc2ccccc21` showed a Percent Effect of -1.86%.
Compound `CSc1ccc(OCCN2CCNC(=O)C2C)cc1` (stereo not given) has a Percent Effect of 6.4%.
For `CCN(C(=O)Cn1cc(NC(=O)C(C)(C)C)cn1)c1ccccc1`, the Percent Effect was -3.26%.
With `COCCN(Cc1sccc1C)C(=O)COc1ccccc1O` the Percent Effect was 2.3%.
`COC(=O)c1ncccc1N1CCCC1` gave a Percent Effect of 9.09%.
In the case of `CN(Cc1cc[nH]n1)C(=O)c1ccc2c(c1)nc(N1CC[C@H](O)C1)n2C`, the Percent Effect is reported as 19.9%.
`CC(NCc1cnc(N2CCOCC2)s1)c1ccc(Cl)s1` (stereo not given) showed a Percent Effect of 9.15%.
Compound `CNS(=O)(=O)c1ccc(CNC(=O)NCc2cc[nH]n2)cc1` has a Percent Effect of 2.83%.
Compound `CC(C)Cc1nc(C[S+]([O-])CC(=O)NCc2ccccc2)no1` (stereo not given) has a Percent Effect of 0.747%.
`COc1cc(CNC(=O)COC2CCCCC2)ccc1O` was tested, and the Percent Effect was -0.805%.
For `CCCC1COCCN1Cc1ccc(NC(C)=O)cc1` (stereo not given), the Percent Effect was -4.72%.
Work on `Cn1cc(Cl)c(CN(Cc2ccsc2)CC2CCCO2)n1` (stereo not given) yielded a Percent Effect of 2.65%.
For `CCN(CCNC(=O)Nc1nnc(C)s1)C(=O)OC(C)(C)C`, the Percent Effect was -0.666%.
For `CC(Oc1ccc2c(c1)OCO2)C(=O)N1CCC(c2ncc[nH]2)CC1` (stereo not given), the Percent Effect was 4.41%.
Work on `COCCNc1ccc(CNCc2cnc3nc(C)cc(C)n23)cc1` yielded a Percent Effect of -9.48%.
In the case of `CN(C)CCNC(=O)CCC1CCN(C(=O)c2ccc(Cl)cc2O)CC1`, the Percent Effect is reported as 9.06%.
`O=C(Cc1c(F)cccc1Cl)Nc1cccc(N2CCCC2)c1` gave a Percent Effect of -5.51%.
Work on `COCC(O)CNC(=O)c1cc(COc2ccc3c(c2)CCCC3)on1` (stereo not given) yielded a Percent Effect of -0.134%.
With `CCc1ccc2nc(C)cc(C(=O)NC3CCNC3=O)c2c1` (stereo not given) the Percent Effect was -4.37%.
In the case of `CC(C)c1nc(CN2CCN(C(=O)OC(C)(C)C)C(C)C2)no1` (stereo not given), the Percent Effect is reported as 1.33%.
`Cc1ccccc1N1CCN(C(=O)CCc2nncn2C)C(C)C1` (stereo not given) gave a Percent Effect of 6.58%.
Work on `CN(CCCc1cnn(C)c1)Cc1cc2n(n1)CCCNC2` yielded a Percent Effect of -0.861%.
With `CCN(C)S(=O)(=O)N[C@H]1CN(c2ccc(F)cn2)C[C@@H]1C(C)C` the Percent Effect was -6.05%.
For `COc1cc(N(C)Cc2cc(C(C)(C)C)n[nH]2)ncn1`, the Percent Effect was -15.7%.
With `Cc1nccn1CCN1C(=O)CC2(CCCC2)CC1=O` the Percent Effect was 8.33%.
Compound `O=S(=O)(NCc1cn2ccccc2n1)N1CCOCC1` has a Percent Effect of 9.32%.
For `NC(=O)c1cc(C2CCCN(Cc3ccc4c(c3)OCCO4)C2)n[nH]1` (stereo not given), the Percent Effect was 3.64%.
For `CCCn1ccnc1-c1cccc(NC(=O)C2CCCOC2)c1` (stereo not given), the Percent Effect was -0.71%.
